# Test results from PubChem BioAssay (NCATS).
# Values joined by “and” are separate entries in the source; they are usually repeats but may differ in a detail not shown here. Equal values may be shown once. Results filed as inconclusive are left out. Where a call stands in place of a potency, no number is given. Active and inactive are the calls of the source. Unless noted, calls come from the whole dose curve; as a rule, active = well fitted curve in the direction sought with a large enough effect; inconclusive = small, poorly fitted or top-dose-only effect, or another doubt; inactive = no such curve, though single readings can be large; an effect the other way counts as inactive or inconclusive.
# Columns and labels:
# [1] = Cytotoxicity counterscreen for inhibitors of SARS-CoV-2 cell entry (AID 1645845; calls by dose curve; note: nearly all actives have a fitted effect of over 50% in size; note: potency is the fitted concentration of half-maximal effect)
# Summary of the method: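 After a 15 min room-temperature ATPLite 1step step, luminescence reflected ATP remaining in HEK293-ACE2 cells exposed to compound for 1 h plus 48 h at 37 C, with percent activity set by cell and no-cell controls.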
# [2] = target: Cytochrome P450 2D6 (Homo sapiens) (UniProt P10635); assay: Cytochrome P450 family 2 subfamily D member 6 (CYP2D6) small molecule antagonists: luciferase biochemical (cell-free) qHTS assay (AID 1645840; active = well fitted curve in the direction sought with a large enough effect in the repeat runs; an effect the other way counts as inactive or inconclusive; note: nearly all actives have a fitted effect of over 55% in size; note: potency is the fitted concentration of half-maximal effect)
# Sequence of Cytochrome P450 2D6 (Homo sapiens) (P10635 whole entry, looked up): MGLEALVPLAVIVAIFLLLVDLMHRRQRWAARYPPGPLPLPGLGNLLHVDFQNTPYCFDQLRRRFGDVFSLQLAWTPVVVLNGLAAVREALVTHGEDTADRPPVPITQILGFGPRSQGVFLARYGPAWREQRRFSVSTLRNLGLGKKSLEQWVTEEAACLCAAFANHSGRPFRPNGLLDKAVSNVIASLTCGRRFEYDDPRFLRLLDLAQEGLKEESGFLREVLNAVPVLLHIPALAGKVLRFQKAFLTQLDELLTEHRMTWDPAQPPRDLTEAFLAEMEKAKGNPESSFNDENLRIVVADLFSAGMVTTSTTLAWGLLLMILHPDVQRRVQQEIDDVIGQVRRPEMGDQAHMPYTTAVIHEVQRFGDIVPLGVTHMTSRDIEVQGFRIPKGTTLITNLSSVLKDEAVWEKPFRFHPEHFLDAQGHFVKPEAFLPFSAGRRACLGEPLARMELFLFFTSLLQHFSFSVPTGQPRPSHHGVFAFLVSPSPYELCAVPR
# Summary of the method: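 P450-Glo CYP2D6 system: proluciferin substrate converted by enzyme to luciferin, read by luminescence proportional to activity. Enzyme-substrate mix with compound 10 min at room temperature, then NADPH regeneration 1 h before detection reagent.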
# [3] = Primary qHTS to identify inhibitors of SARS-CoV-2 cell entry (AID 1645846; calls by dose curve; note: nearly all actives have a fitted effect of over 45% in size); settings: activity change, negative = inhibition: at 57.1 µM (top of the series) unless noted
# Summary of the method: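 Data are normalized to wells receiving SARS-CoV-2-S pseudoparticles and those given bald particles. Entry signal was luciferase luminescence in stable hACE2 Expi293F cells, 48 hr post-infection, after 1 hr compound pretreatment.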
# [4] = target: Cytochrome P450 3A4 (Homo sapiens) (UniProt P08684); assay: Cytochrome P450 family 3 subfamily A member 4 (CYP3A4) small molecule antagonists: luciferase qHTS assay (AID 1645841; active = well fitted curve in the direction sought with a large enough effect in the repeat runs; an effect the other way counts as inactive or inconclusive; note: nearly all actives have a fitted effect of over 45% in size)
# Sequence of Cytochrome P450 3A4 (Homo sapiens) (P08684 whole entry, looked up): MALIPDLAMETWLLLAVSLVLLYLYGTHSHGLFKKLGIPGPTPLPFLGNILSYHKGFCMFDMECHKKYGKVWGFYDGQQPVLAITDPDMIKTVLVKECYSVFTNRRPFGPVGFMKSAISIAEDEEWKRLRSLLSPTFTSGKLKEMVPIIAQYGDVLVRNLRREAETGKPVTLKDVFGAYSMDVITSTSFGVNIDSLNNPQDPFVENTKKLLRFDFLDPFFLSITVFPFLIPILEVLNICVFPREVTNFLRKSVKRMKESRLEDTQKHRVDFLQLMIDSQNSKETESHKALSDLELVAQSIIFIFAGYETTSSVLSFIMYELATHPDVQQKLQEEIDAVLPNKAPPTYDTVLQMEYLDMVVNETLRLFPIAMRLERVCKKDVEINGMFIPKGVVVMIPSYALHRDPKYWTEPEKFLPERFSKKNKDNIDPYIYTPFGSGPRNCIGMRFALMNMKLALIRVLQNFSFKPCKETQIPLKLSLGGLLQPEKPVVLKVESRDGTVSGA
# Summary of the method: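 P450-Glo CYP3A4 enzyme with proluciferin substrate was preincubated with DMSO-dissolved compounds for 10 min at room temperature. NADPH regeneration solution started a 1 h reaction. Detection reagent stopped it, and luminescence was read after 20 min.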
# [5] = Primary qHTS for inhibitors of nuclear receptor binding SET domain protein 2 (NSD2) in an isogenic RCH-ACV NSD2 p.E1099K mutant (9B) (AID 1645876); note: nearly all actives have a fitted effect of over 70% in size; note: potency is the fitted concentration of half-maximal effect
# [6] = Primary qHTS for inhibitors of nuclear receptor binding SET domain protein 2 (NSD2) in an RCH-ACV wild type WT cells (2C) (AID 1645877); note: nearly all actives have a fitted effect of over 70% in size; note: potency is the fitted concentration of half-maximal effect
# [7] = target: Cytochrome P450 2C9 (Homo sapiens) (UniProt P11712); assay: Cytochrome P450 family 2 subfamily C member 9 (CYP2C9) small molecule antagonists: luciferase biochemical (cell-free) qHTS assay (AID 1645842; active = well fitted curve in the direction sought with a large enough effect in the repeat runs; an effect the other way counts as inactive or inconclusive; note: nearly all actives have a fitted effect of over 55% in size; note: potency is the fitted concentration of half-maximal effect)
# Sequence of Cytochrome P450 2C9 (Homo sapiens) (P11712 whole entry, looked up): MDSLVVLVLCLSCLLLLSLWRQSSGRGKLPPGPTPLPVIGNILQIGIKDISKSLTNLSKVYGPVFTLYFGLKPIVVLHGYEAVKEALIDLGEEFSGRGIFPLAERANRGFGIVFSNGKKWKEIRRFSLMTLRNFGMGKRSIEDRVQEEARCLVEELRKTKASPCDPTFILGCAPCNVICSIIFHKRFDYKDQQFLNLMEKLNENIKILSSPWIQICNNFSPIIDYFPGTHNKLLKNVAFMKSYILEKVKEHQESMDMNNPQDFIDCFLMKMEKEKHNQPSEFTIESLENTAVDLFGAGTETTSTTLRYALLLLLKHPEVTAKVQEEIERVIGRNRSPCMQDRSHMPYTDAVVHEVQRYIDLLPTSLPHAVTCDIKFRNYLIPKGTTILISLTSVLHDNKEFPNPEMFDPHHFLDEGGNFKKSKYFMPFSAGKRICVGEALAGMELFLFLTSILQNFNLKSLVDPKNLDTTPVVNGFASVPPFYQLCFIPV
# Summary of the method: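 P450-Glo CYP2C9 system: proluciferin substrate with enzyme in mix containing 0.4% BSA, 10 min at room temperature, then NADPH regeneration solution added and incubated 1 h at 37C. Detection reagent stopped reaction; luminescence read after 20 min as RLU.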
# [8] = VSVG counterscreen qHTS to identify inhibitors of SARS-CoV-2 cell entry (AID 1645847; calls by dose curve; note: potency is the fitted concentration of half-maximal effect; nearly all actives have a fitted effect of over 65% in size)
# Summary of the method: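 Counterscreen using VSV-G (not spike) pseudotyped MLV particles on ACE2-expressing Expi293F cells after 1 h compound preincubation; infection ran 48 h at 37 °C. Data normalized to VSV-G PP and bald-PP wells.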
# [9] = target: N-terminal Xaa-Pro-Lys N-methyltransferase 1 (Homo sapiens) (UniProt Q9BV86); assay: Confirmatory qHTS for Inhibitors of N-terminal methyltransferase 1 (NTMT1): MTaseGlo Assay (AID 1645874);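 note: luminescence from SAH made as NTMT1 methylates SPKRIA peptide using SAM; nearly all actives have a fitted effect of over 65% in size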
# Sequence of N-terminal Xaa-Pro-Lys N-methyltransferase 1 (Homo sapiens) (Q9BV86 whole entry, looked up): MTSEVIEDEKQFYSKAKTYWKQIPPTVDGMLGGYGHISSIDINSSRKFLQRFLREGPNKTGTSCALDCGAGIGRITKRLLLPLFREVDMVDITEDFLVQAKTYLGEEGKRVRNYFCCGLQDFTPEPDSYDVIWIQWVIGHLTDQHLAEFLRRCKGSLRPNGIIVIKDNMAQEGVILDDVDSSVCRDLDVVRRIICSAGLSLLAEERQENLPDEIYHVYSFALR
# Summary of the method: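 Room-temperature NTMT1 reaction, 30 min, with 100 uM SAM and 1 uM SPKRIA substrate; enzyme 125 nM. Read-out: MTase-Glo luminescence, normalized to no-enzyme and DMSO controls.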
structure (smiles),measurement,setting,value
CC(C)C[C@@H]1[C@H](c2ccccc2)OC(=O)N1CCCN1CCCCCC1,Potency,[1],inactive
CC(Cc1ccccc1)NCc1ccccc1Cl (stereo unspecified),Potency,[2],0.155 µM (active)
same,"activity change, negative = inhibition",[3],-7.69%
CC(=O)OC1(c2ccccc2)CCN(CCc2ccccc2)CC1,Potency,[4],inactive
same,Potency,[5],inactive
same,Potency,[6],inactive
Oc1ccc2[nH]cc(CCCCN3CC=C(c4ccccc4)CC3)c2c1,Potency,[2],0.195 µM (active)
same,Potency,[5],7.5 µM (active)
same,Potency,[6],7.5 µM (active)
COP(=S)(OC)Oc1ccc(S(N)(=O)=O)cc1,Potency,[7],4.36 µM (active)
same,Potency,[1],inactive
same,Potency,[5],inactive
same,Potency,[6],inactive
O=C(CCl)c1ccc(Cl)cc1Cl,Potency,[2],inactive
same,Potency,[5],inactive
same,Potency,[6],inactive
COc1ccc2c3c1O[C@H]1[C@@H](O)C=C[C@H]4[C@@H](C2)N(C)CC[C@@]341,Potency,[7],inactive
same,Potency,[5],6.72 µM (active)
same,Potency,[6],6.72 µM (active)
CC[n+]1c(-c2ccccc2)c2cc(N)ccc2c2ccc(N)cc21,Potency,[2],3.47 µM (active)
same,Potency,[5],5.96 µM (active)
same,Potency,[6],2.66 µM (active)
CC#C[C@]1(O)CC[C@H]2[C@@H]3C[C@H](C)C4=CC(=O)CC[C@]4(C)[C@H]3CC[C@@]21C,Potency,[7],17.4 µM (active)
same,Potency,[1],inactive
same,Potency,[5],23.7 µM (active)
same,Potency,[6],15 µM (active)
C=CC[C@]1(O)CC[C@H]2[C@@H]3CCC4=CC(=O)CCC4=C3C=C[C@@]21C,Potency,[7],11 µM (active)
same,Potency,[1],inactive
same,Potency,[8],17.1 µM (active)
same,Potency,[6],23.7 µM (active)
CC(C)[N+](C)(CCC(C(N)=O)(c1ccccc1)c1ccccc1)C(C)C,Potency,[2],1.95 µM (active)
same,Potency,[1],inactive
same,"activity change, negative = inhibition",[3],-0.507%
same,Potency,[5],inactive
same,Potency,[6],inactive
O=C(O)CCCCCCNC1c2ccccc2CCc2ccccc21,Potency,[7],inactive
same,Potency,[5],inactive
same,Potency,[6],inactive
CCC1(c2ccccc2)CCC(=O)NC1=O (stereo unspecified),Potency,[2],inactive
same,Potency,[5],inactive
same,Potency,[6],inactive
CN1CCC(OC(c2ccccc2)c2ccccc2)CC1,Potency,[1],inactive
C[C@]12Cc3nonc3C[C@@H]1CC[C@@H]1[C@@H]2CC[C@@]2(C)[C@H]1CC[C@]2(C)O,Potency,[2],inactive
same,Potency,[5],21.1 µM (active)
same,Potency,[6],21.1 µM (active)
CCOC(=O)C1(c2ccccc2)CCN(CCc2ccc(N)cc2)CC1,Potency,[2],1.74 µM (active)
same,Potency,[1],inactive
same,Potency,[5],inactive
O=C(O)c1ccccc1Nc1cc(Cl)ccc1C(=O)O,Potency,[1],inactive
O=C1CN2CCOC2(c2ccccc2Cl)c2cc(Cl)ccc2N1 (stereo unspecified),Potency,[7],inactive
same,Potency,[1],inactive
same,"activity change, negative = inhibition",[3],-6.92%
same,Potency,[5],inactive
same,Potency,[6],inactive
OC(c1ccccc1)(c1ccccc1)C1CCNCC1,Potency,[7],inactive
same,Potency,[5],inactive
COc1ccc2c(C(=O)c3ccc(Cl)cc3)c(C)n(CC(=O)O)c2c1,Potency,[2],inactive
same,Potency,[5],inactive
same,Potency,[6],inactive
CCc1cc(OC)c(C[C@H](C)N)cc1OC,Potency,[7],inactive
same,Potency,[9],inactive
same,Potency,[6],44.9 µM (active)
C=Cc1c(C)c2cc3[nH]c(cc4nc(cc5nc(cc1[nH]2)C(C)=C5CCC(=O)O)C(CCC(=O)O)=C4C)c(C)c3C=C,Potency,[1],inactive
Cc1cccc(CN2CCN(C(c3ccccc3)c3ccc(Cl)cc3)CC2)c1 (stereo unspecified),Potency,[1],inactive
C[C@@H]1O[C@@H](O[C@@H]2C=C3CC[C@@H]4[C@H](CC[C@]5(C)[C@@H](c6ccc(=O)oc6)CC[C@]45O)[C@@]3(C)CC2)[C@H](O)[C@H](O)[C@H]1O,Potency,[2],inactive
same,"activity change, negative = inhibition",[3],-97.4%
same,Potency,[5],10.5 nM (active) and 4.7 nM (active)
same,Potency,[6],13.2 nM (active) and 7.5 nM (active)
C[C@]12CC[C@H](O)CC1=CC[C@@H]1[C@@H]2CC[C@]2(C)C(=O)CC[C@@H]12,Potency,[7],inactive
same,Potency,[1],inactive
same,Potency,[3],inactive
same,Potency,[6],inactive
CN(C)C(=S)SSC(=S)N(C)C,Potency,[7],3.47 µM (active)
same,Potency,[1],1.58 µM (active)
C=CCN1CC[C@]23CCCC[C@H]2[C@H]1Cc1ccc(O)cc13,Potency,[7],inactive
same,Potency,[1],inactive
same,"activity change, negative = inhibition",[3],-14.7%
same,Potency,[5],inactive
same,Potency,[6],inactive
C#C[C@]1(O)C=C[C@H]2[C@@H]3CCC4=CC(=O)CC[C@@H]4[C@H]3CC[C@@]21CC,Potency,[7],2.75 µM (active)
same,Potency,[1],inactive
same,"activity change, negative = inhibition",[3],-10.9%
Cc1nc2ccccc2c(=O)n1-c1ccccc1Cl,Potency,[7],27.7 µM (active)
CCCCCCCCCCCCCCCC[n+]1ccccc1,Potency,[1],11.2 µM (active)
CCC(=O)C(CCN(C)C)(c1ccccc1)c1ccccc1,Potency,[2],5.49 µM (active)
same,Potency,[1],inactive
same,"activity change, negative = inhibition",[3],-43.2%
same,Potency,[8],3.41 µM (active)
Cc1ccc(N=CN(C)C=Nc2ccc(C)cc2C)c(C)c1,Potency,[7],inactive
same,Potency,[1],inactive
same,"activity change, negative = inhibition",[3],-12.8%
same,Potency,[5],inactive
same,Potency,[6],inactive
CCC(OC(C)=O)C(CC(C)NC)(c1ccccc1)c1ccccc1 (stereo unspecified),Potency,[2],18 µM (active)
same,Potency,[5],24.6 µM (active)
same,Potency,[6],19.5 µM (active)
